Records with an inconclusive call do not appear. A number with no mark means an inactive call. Activity calls are given as the source filed them. The call rests on the fitted dose curve; in most records, active means well fitted inhibition curve with a large enough effect; inconclusive means small, poorly fitted or top-dose-only effect; inactive means flat fitted curve, though single readings scatter.
assay: Primary qHTS for inhibitors of nuclear receptor binding SET domain protein 2 (NSD2) in an isogenic RCH-ACV NSD2 p.E1099K mutant (9B) (AID 1645876); conditions: RCH-ACV (leukaemia line) NSD2 E1099K (9B) viability, CellTiter-Glo, 72 h; series mostly up to 44.9 µM; activity change, negative = viability loss: at the top concentration; further: nearly all actives have a fitted effect of over 70% in size
On the % scale 0 is the no-effect control and ±100 the full control effect.

Structure (SMILES)	activity change, negative = viability loss	outcome
COC1CC(O[C@H]2CC[C@@]3(C)C(=CC[C@]4(O)C3[C@H](O)[C@@H](O)[C@]3(C)[C@@H]([C@H](C)O)CC[C@@]34O)C2)OC(C)C1OC1CC(OC)C(OC2CC(OC)C(OC3OC(C)C(OC4OC(CO)C(O)C(O)C4O)C(OC)C3O)C(C)O2)C(C)O1 (some centres undefined)	1.87% [at 9.23 µM]	–
CC(=O)O[C@@]1(C)[C@@H]2CC(=C(C)C)C(=O)C[C@@]2(C)CC[C@H]1OC(=O)C1(C)OC1C (some centres undefined)	-6.54%	–
CC1(C)CC[C@]2(C(=O)O[C@@H]3O[C@H](CO)[C@@H](O)[C@H](O)[C@H]3O)CC[C@]3(C)C(=CCC4[C@@]5(C)CC[C@H](O[C@@H]6O[C@H](C(=O)O)[C@@H](O)[C@H](O)[C@H]6OC6OC(CO)C(O)C(O)C6O)C(C)(C)C5CC[C@]43C)[C@@H]2C1 (some centres undefined)	0.32% [at 9.23 µM]	–
O=C(O)C1(c2ccc(-c3ccc(Cl)c(Cl)c3)c(F)c2)CC1	-14.7%	–
CC1C2=CC(=O)OC2(O)CC2C1C(O)CC1C(C)(CO)CCCC21C (centres undefined)	-0.577%	–
CC1CCC2(C(=O)O)CCC3(C)C(=CCC4C5(C)CCC(O)C(C)(C(=O)O)C5CCC43C)C2C1(C)O (centres undefined)	–	inactive [at 17.3 µM]
O=C(/C=C/c1ccc(O)c(O)c1)OC[C@H]1O[C@@H](OC2CCCCC2O)[C@H](O)[C@@H](O)[C@@H]1O (some centres undefined)	–	inactive [at 17.3 µM]
C=CC1(C)C=C2CC[C@H]3[C@@](C)(C(=O)O)CCC[C@]3(C)C2CC1 (some centres undefined)	–	inactive
COc1ccc(/C=C/C(=O)O[C@@H]2[C@@H](OC(C)=O)[C@@H](OC(C)=O)[C@H](O[C@H]3[C@@H]4C=CO[C@@H](O[C@@H]5O[C@H](CO)[C@@H](O)[C@H](O)[C@H]5O)[C@@H]4[C@@]4(CO)O[C@@H]34)O[C@H]2C)cc1	–	inactive [at 17.3 µM]
